# Laboratory results published in PubChem BioAssay.
# This is one part of the list. Calls of active or inactive are those of the source.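 Rule for the calls, unless noted: active = mean inhibition above about 50% in the one-dose retest (limit read from the data); inactive = the rest.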
# Key:
# [1] = biological target: Sentrin-specific protease 8 (Homo sapiens) (UniProt Q96LD8); experiment: human SENP8 peptidase blockers, hit retest – biochemical, luminescence, single concentration, confirmation (AID 488912;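 active = mean inhibition across replicates above about 50%, limit read from the data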); conditions: Recombinant SENP8, Z-RLRGG-aminoluciferin luminescence, 60 min; at 12.5 µM; stronger effect = higher value
# Sequence of Sentrin-specific protease 8 (Homo sapiens) (Q96LD8 whole entry, looked up, the tested form may be a part): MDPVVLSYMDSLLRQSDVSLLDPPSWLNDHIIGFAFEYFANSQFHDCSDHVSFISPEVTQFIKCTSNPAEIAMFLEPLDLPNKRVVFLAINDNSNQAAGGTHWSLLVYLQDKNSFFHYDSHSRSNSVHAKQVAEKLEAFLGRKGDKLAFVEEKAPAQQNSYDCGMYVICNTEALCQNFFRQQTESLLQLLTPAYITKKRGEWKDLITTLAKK
# [2] = biological target: Sentrin-specific protease 6 (Homo sapiens) (UniProt Q9GZR1); experiment: inhibition of human SENP6 catalytic domain – biochemical, luminescence, single concentration, confirmation (AID 488915); conditions: recombinant SENP6, Z-RLRGG-aminoluciferin luminescence; at 12.5 µM; stronger effect = higher value
# Sequence of Sentrin-specific protease 6 (Homo sapiens) (Q9GZR1 628-1112 limits assumed): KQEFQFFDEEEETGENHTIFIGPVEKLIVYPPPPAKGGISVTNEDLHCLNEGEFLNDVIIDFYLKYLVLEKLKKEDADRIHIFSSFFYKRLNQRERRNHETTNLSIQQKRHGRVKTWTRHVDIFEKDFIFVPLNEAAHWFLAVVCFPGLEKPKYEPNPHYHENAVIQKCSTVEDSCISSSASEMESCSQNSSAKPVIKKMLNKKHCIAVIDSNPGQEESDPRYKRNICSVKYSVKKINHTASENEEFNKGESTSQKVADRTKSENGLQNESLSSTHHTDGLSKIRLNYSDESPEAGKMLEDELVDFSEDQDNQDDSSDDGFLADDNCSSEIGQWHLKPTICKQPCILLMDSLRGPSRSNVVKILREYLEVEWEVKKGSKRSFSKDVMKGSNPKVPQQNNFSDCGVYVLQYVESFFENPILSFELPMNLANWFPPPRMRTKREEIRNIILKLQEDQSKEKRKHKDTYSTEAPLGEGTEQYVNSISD
# [3] = biological target: Sentrin-specific protease 7 (Homo sapiens) (UniProt Q9BQF6); experiment: human SENP7 peptidase blockers, hit retest – biochemical, luminescence, single concentration, confirmation (AID 488917); conditions: recombinant SENP7, Z-RLRGG-aminoluciferin luminescence, 40 min; at 12.5 µM; stronger effect = higher value
# Sequence of Sentrin-specific protease 7 (Homo sapiens) (Q9BQF6 706-1050 limits assumed): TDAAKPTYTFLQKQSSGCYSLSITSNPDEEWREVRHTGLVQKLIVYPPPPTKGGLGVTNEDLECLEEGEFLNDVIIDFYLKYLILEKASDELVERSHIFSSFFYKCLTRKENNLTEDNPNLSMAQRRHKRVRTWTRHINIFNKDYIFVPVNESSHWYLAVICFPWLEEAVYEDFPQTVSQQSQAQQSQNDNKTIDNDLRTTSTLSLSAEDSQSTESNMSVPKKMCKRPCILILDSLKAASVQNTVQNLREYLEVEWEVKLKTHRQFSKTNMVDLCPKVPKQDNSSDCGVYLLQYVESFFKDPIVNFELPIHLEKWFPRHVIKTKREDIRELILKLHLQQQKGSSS
# Caspase-3 (Homo sapiens) = Caspase-3 (Homo sapiens) (UniProt P42574); experiment: human caspase-3 activity blockade, out-of-family – biochemical, single concentration, selectivity assay for SENP inhibitor project, confirmation (AID 488918;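 active = mean inhibition above about 50%, limit read from the data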;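 note: plate controls were enzyme with DMSO for no effect and wells without caspase-3 for full effect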); conditions: purified caspase-3, Z-DEVD-aminoluciferin luminescence, 60 min; at 12.5 µM; stronger effect = higher value
# Sequence of Caspase-3 (Homo sapiens) (P42574 28-227 limits assumed): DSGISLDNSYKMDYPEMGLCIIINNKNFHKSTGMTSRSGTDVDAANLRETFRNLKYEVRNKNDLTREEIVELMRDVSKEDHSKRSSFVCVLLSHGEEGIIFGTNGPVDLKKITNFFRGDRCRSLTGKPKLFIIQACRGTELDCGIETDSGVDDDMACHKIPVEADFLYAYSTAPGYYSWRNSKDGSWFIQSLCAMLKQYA
# [4] = Ultra-Glo luciferase signal interference – biochemical, single concentration, SENP8 reaction pre-completed, artefact control for SENP inhibitor project, confirmation (AID 488919;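 active = mean inhibition above about 50% when retested at one dose, limit read from the data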;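 note: plate controls were DMSO wells with completed reaction for no effect and substrate without enzyme for full effect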); conditions: Pre-incubated SENP8/Z-RLRGG-aminoluciferin, luciferase luminescence interference; at 12.5 µM; stronger effect = higher value
# [5] = apoptosome-driven caspase-3 activation blockers – biochemical, fluorescence, DEVD-Rh110, 20 µM, confirmation (AID 504614;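 active = mean inhibition of at least 40% at 20 µM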;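 note: plate controls were DMSO wells for no effect and DEVD-CHO caspase inhibitor control wells for full effect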); conditions: reconstituted apoptosome, caspase-3 DEVD-Rh110 fluorescence; at 20 µM; stronger effect = higher value
# [6] = detection-step artefacts after completed caspase reaction – biochemical, fluorescence, Rh110, 20 µM, artefact control for Apaf-1 inhibitor project, confirmation (AID 504615;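 active = signal rise of 40% or more at 20 µM, treated as a fluorescence artifact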); conditions: quenched caspase reaction, at 20 µM, stronger effect = higher value
# [7] = fluorescence interference of Apaf-1 inhibitor hits, dose response, artefact control for Apaf-1 inhibitor project (AID 588538; call rule not given here); conditions: fluorescence interference counterscreen, Apaf-1 assay format
# [8] = NF-kB reporter suppression in CF airway cells – cell-based, GFP fluorescence, single concentration, confirmation (AID 602472; in the data active = inhibition above about 40%;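 note: stimulus PAF is a Pseudomonas aeruginosa filtrate and not platelet activating factor; plate controls were DMSO wells with stimulus for no effect and unstimulated DMSO wells for full effect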); conditions: KKLEB CF airway cells, PAF-induced NF-kB-GFP fluorescence, overnight; at 5 µM; stronger effect = higher value
# [9] = NFkB reporter suppression in cystic fibrosis bronchial cells – cell-based, uHTS hits, panel, cytotoxicity readout, dose response (AID 624344); conditions: CF bronchial epithelial cells, PAF-induced NFkB reporter inhibition, with PAF, run 1; at 79 µM (top of the series) unless noted
# [10] = as above; conditions: CF bronchial epithelial cells, PAF-induced NFkB reporter inhibition, with PAF, run 2; at 79 µM (top of the series) unless noted
# [11] = biological target: Tumor necrosis factor receptor superfamily member 10B (Homo sapiens) (UniProt O14763); experiment: viability loss of caspase-8 NB7 cells with TRAIL – with/without TRAIL, luminescence panel, confirmation (AID 651596; in the data active = activity above about 50%); conditions: NB7 neuroblastoma + caspase-8, TRAIL sensitization, NB7 Caspase-8, with TRAIL, mean of runs, at 10 µM, stronger effect = higher value
# Sequence of Tumor necrosis factor receptor superfamily member 10B (Homo sapiens) (O14763 whole entry, looked up): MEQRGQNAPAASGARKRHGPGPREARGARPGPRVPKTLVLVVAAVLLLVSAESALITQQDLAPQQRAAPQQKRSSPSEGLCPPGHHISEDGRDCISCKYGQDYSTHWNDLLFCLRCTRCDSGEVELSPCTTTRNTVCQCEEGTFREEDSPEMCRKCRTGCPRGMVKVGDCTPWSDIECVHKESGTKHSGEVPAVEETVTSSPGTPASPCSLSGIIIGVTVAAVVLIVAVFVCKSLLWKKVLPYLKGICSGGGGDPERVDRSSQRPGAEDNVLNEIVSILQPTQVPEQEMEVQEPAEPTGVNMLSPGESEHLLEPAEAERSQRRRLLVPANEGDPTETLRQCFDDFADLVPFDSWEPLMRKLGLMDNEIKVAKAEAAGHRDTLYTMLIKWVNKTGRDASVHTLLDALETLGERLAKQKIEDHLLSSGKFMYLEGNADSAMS
# [12] = as above; conditions: NB7 neuroblastoma + caspase-8, without TRAIL, NB7 Caspase-8, without TRAIL, mean of runs, at 10 µM
# [13] = biological target: Protein Mdm4 (Homo sapiens) + E3 ubiquitin-protein ligase Mdm2 (Homo sapiens) (UniProt O15151+Q00987); experiment: human Mdm2/MdmX binding disruption – cell-based, luminescence, single concentration, set 2, confirmation (AID 504601;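 active = mean inhibition of the luminescence signal across two replicates at or above 26 percent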); conditions: SaOS-2 split-luciferase Mdm2/MdmX complementation, at 8 µM, stronger effect = higher value
# Sequence of Protein Mdm4 (Homo sapiens) + E3 ubiquitin-protein ligase Mdm2 (Homo sapiens) (O15151 whole entry, looked up, the tested form may be a part): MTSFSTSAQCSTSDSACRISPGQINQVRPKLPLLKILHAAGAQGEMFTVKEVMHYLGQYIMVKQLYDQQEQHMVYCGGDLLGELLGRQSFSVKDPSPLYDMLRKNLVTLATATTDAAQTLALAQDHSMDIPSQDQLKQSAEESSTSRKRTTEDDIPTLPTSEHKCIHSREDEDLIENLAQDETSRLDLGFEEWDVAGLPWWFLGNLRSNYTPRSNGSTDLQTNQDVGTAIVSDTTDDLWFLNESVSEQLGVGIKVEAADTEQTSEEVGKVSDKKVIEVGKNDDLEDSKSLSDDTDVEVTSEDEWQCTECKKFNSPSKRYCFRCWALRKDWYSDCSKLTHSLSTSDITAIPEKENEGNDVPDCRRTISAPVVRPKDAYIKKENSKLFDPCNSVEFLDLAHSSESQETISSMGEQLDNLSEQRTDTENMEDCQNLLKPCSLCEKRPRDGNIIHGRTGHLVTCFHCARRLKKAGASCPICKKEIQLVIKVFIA
# Sequence of Protein Mdm4 (Homo sapiens) + E3 ubiquitin-protein ligase Mdm2 (Homo sapiens) (Q00987 whole entry, looked up, the tested form may be a part): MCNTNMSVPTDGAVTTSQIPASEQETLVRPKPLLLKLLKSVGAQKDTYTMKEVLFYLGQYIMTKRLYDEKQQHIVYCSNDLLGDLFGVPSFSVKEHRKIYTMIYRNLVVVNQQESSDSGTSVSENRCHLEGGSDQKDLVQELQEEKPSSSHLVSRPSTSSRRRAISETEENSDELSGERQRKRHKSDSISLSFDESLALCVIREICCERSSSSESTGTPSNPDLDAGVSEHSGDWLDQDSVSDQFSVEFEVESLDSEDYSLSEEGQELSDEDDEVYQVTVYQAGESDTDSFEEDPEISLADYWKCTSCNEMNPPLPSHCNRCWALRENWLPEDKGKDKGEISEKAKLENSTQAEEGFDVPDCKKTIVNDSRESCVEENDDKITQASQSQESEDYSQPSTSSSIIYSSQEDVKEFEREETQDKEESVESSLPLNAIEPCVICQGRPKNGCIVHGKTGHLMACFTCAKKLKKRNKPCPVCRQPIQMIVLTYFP
# [14] = biological target: Carboxy-terminal domain RNA polymerase II polypeptide A small phosphatase 1 (Homo sapiens) (UniProt Q9GZU7); experiment: SCP1 melting temperature change from compounds – biophysical, differential scanning fluorimetry, orthogonal assay for Scp-1 inhibitor project, confirmation (AID 540329;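 active = substances whose mean melting-temperature shift, as a percentage of the reference inhibitor's shift, reaches about 5.3%, limit read from the data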;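 note: 0% = Tm of DMSO wells and 100% = Tm with sodium orthovanadate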); conditions: Recombinant SCP1, Sypro Orange thermal shift Tm; at 40 µM; stronger effect = higher value
# Sequence of Carboxy-terminal domain RNA polymerase II polypeptide A small phosphatase 1 (Homo sapiens) (Q9GZU7 76-261 limits assumed): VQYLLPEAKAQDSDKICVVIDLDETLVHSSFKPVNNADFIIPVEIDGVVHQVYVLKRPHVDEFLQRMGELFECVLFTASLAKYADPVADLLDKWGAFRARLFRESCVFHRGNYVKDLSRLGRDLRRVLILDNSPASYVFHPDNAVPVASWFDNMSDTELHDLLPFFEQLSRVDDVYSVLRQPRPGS
# [15] = Brca1-Bard1 BiLC signal decrease – luminescence, single concentration, counter-screen for Mdm2/MdmX interaction inhibitor project, confirmation (AID 504668; call rule not given here); conditions: Brca1/Bard1 bimolecular luciferase complementation counterscreen, at 8 µM, stronger effect = higher value
# [16] = inhibition of PEG-3 promoter luciferase signal – cell-based, HeLa, luciferase reporter, single concentration, confirmation (AID 602417;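 active = at 20 µM dose, 40% or more inhibition averaged across four replicates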); conditions: HeLa PEG-Prom luciferase reporter, luminescence, overnight; at 20 µM; stronger effect = higher value
# [17] = HIF-2a driven luciferase blockers, single dose – luminescence, 786-0 RCC cells, confirmation (AID 651580;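 active = mean inhibition across four replicates of at least 40 percent at the single tested concentration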); conditions: HIF-2a luciferase reporter luminescence, overnight, at 18.8 µM, stronger effect = higher value
# [18] = HIF-1a luciferase reporter signal reduction – MiaPaCa-2 cells, single concentration, counter-screen for HIF-2a inhibitor project, confirmation (AID 651589;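 active = mean inhibition of the reporter signal across four replicates at the single tested dose of 50% or more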); conditions: MiaPaCa-2 HIF-1a luciferase reporter, desferoxamine, overnight; at 18.8 µM; stronger effect = higher value
# PEG-3 [19] = biological target: PEG-3 (UniProt Q6IN02); experiment: inhibition of PEG-3 promoter-driven reporter – cell-based, HeLa, luciferase, CREF/GAPDH counter-screen panel, dose response (AID 624167); conditions: CREF/GAPDH counter-screens; HeLa PEG-Prom luciferase reporter, overnight, run 1, dose range 1, at 100 µM (top of the series) unless noted
# Sequence of PEG-3 (Q6IN02 whole entry, looked up): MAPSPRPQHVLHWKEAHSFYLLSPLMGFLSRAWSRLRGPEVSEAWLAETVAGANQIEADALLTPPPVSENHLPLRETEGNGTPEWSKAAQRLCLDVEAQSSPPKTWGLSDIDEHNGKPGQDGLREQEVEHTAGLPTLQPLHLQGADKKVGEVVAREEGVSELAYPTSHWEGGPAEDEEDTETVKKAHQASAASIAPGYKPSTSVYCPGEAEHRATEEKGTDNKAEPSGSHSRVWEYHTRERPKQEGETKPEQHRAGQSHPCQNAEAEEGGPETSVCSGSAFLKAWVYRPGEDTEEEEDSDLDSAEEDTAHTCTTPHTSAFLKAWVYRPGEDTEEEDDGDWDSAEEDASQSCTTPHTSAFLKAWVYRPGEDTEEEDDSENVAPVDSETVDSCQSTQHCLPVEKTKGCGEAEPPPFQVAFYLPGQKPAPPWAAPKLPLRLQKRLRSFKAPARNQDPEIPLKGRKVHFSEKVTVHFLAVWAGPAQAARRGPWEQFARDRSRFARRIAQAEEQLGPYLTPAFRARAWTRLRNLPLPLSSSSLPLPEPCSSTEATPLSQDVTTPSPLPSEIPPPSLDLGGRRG
# PEG-3 [20] = biological target: PEG-3 (UniProt Q6IN02); experiment: as above; conditions: CREF/GAPDH counter-screens; HeLa PEG-Prom luciferase reporter, overnight, run 2, dose range 1, at 100 µM (top of the series) unless noted
structure (smiles),measurement,setting,value
CCOC(=O)c1ccc(Nc2cc3ccccc3c(=O)[nH]2)cc1,inhibition,[1],28.7% (inactive)
same,inhibition,[2],63.5% (active)
same,inhibition,[3],31.6% (inactive)
same,inhibition,Caspase-3 (Homo sapiens),9.8% (inactive)
same,inhibition,[4],-2.7% (inactive)
same,inhibition,[5],62.4% (active)
same,activation (fluorescence interference),[6],11.7% (inactive)
same,IC50,[7],> 100 µM (inactive)
O=C(Nc1nnc(S(=O)(=O)N2CCCCCC2)s1)c1cccc(Br)c1,inhibition,[1],42.1% (inactive)
same,inhibition,[2],31.9% (inactive)
same,inhibition,[3],21.7% (inactive)
same,inhibition,Caspase-3 (Homo sapiens),28.6% (inactive)
same,inhibition,[4],29.4% (inactive)
same,inhibition,[8],77.4% (active)
same,inhibition,[9],83%
same,inhibition,[10],68.3%
Clc1ccc(C2=CSC3=Nc4cccc5cccc(c45)N23)cc1,inhibition,[1],1.7% (inactive)
same,inhibition,[2],55.9% (active)
same,inhibition,[3],7.2% (inactive)
same,inhibition,Caspase-3 (Homo sapiens),-5.7% (inactive)
same,inhibition,[4],-2.1% (inactive)
same,inhibition,[5],62.8% (active)
same,activation (fluorescence interference),[6],-1.7% (inactive)
same,IC50,[7],> 100 µM (inactive)
O=C(CSC(=S)N1CCOCC1)c1ccccc1,inhibition,[1],79.2% (active)
same,inhibition,[2],77.6% (active)
same,inhibition,[3],94.1% (active)
same,inhibition,Caspase-3 (Homo sapiens),88.1% (active)
same,inhibition,[4],77% (active)
same,activity,[11],46.8%
same,activity,[12],55.2%
CC(=O)c1ccc(S(=O)(=O)N2CCN(C(=O)/C=C/c3ccc4ccccc4n3)CC2)cc1,inhibition,[13],85.2% (active)
CCOC(=O)c1c(-c2cccc(C)c2)csc1NC(=O)c1c(-c2ccccc2)noc1C,inhibition,[13],101% (active)
CC(=O)N(C1=C(Cl)C(=O)c2ccccc2C1=O)c1ccc(C(=O)O)cc1,inhibition,[1],81.7% (active)
same,inhibition,[2],91% (active)
same,inhibition,[3],55.3% (active)
same,inhibition,Caspase-3 (Homo sapiens),6.3% (inactive)
same,inhibition,[4],4% (inactive)
same,inhibition,[5],95% (active)
same,activation (fluorescence interference),[6],9.87% (inactive)
same,IC50,[7],> 100 µM (inactive)
CCOc1ccc(-c2nnc(-c3ccco3)o2)cc1,inhibition,[1],5.3% (inactive)
same,inhibition,[2],72.1% (active)
same,inhibition,[3],79% (active)
same,inhibition,Caspase-3 (Homo sapiens),73.8% (active)
same,inhibition,[4],15.9% (inactive)
same,activity,[11],52.5%
same,activity,[12],56.5%
CCOC(=O)/C=C/C(=O)OCC(=O)NC(c1ccccc1)c1ccccc1,inhibition,[13],99.7% (active)
O=C(/C=C/Sc1ncn[nH]1)c1ccc(Cl)cc1,inhibition,[13],103% (active)
CSc1ccc(/C=N/NC(=O)c2cccc(Cl)c2)cc1,inhibition,[1],36.6% (inactive)
same,inhibition,[2],96.5% (active)
same,inhibition,[3],44.1% (inactive)
same,inhibition,Caspase-3 (Homo sapiens),93.6% (active)
same,inhibition,[4],40.2% (inactive)
same,thermal shift relative to vanadate control,[14],9.78% (active)
COc1ccc(-c2cn3ccsc3n2)cc1,inhibition,[1],55.5% (active)
same,inhibition,[2],51.2% (active)
same,inhibition,[3],81.3% (active)
same,inhibition,Caspase-3 (Homo sapiens),74.4% (active)
same,inhibition,[4],56.3% (active)
same,activity,[11],64.2%
same,activity,[12],54.6%
Cc1ccsc1C(=O)OCC(=O)c1cc(C)n(CC2CCCO2)c1C (configuration not stated),inhibition,[1],35.3% (inactive)
same,inhibition,[2],97.2% (active)
same,inhibition,[3],102% (active)
same,inhibition,Caspase-3 (Homo sapiens),96.7% (active)
same,inhibition,[4],58.8% (active)
same,inhibition,[15],28.9% (active)
same,inhibition,[16],80.8% (active)
same,inhibition,[17],65.9% (active)
same,inhibition,[18],80.2% (active)
same,inhibition,PEG-3 [19],96.8%
same,inhibition,PEG-3 [20],92.7%
same,activity,[11],74.5%
same,activity,[12],68.1%
O=c1c2cc(-c3ccccc3)sc2nc2n1N=C(c1cccs1)CS2,inhibition,[1],11.6% (inactive)
same,inhibition,[2],3.2% (inactive)
same,inhibition,[3],-0.5% (inactive)
same,inhibition,Caspase-3 (Homo sapiens),8.2% (inactive)
same,inhibition,[4],3.2% (inactive)
same,thermal shift relative to vanadate control,[14],11.4% (active)
same,activity,[11],63.5%
same,activity,[12],57.9%
c1c2c(cc3sc(N4CCCCC4)nc13)OCCO2,inhibition,[1],97% (active)
same,inhibition,[2],98.6% (active)
same,inhibition,[3],103% (active)
same,inhibition,Caspase-3 (Homo sapiens),97.5% (active)
same,inhibition,[4],52.1% (active)
same,inhibition,[16],37.5% (inactive)
COc1ccc(-c2cc3ccc(OCc4nn[nH]n4)cc3oc2=O)cc1,inhibition,[1],64% (active)
same,inhibition,[2],63.1% (active)
same,inhibition,[3],87.3% (active)
same,inhibition,Caspase-3 (Homo sapiens),66.2% (active)
same,inhibition,[4],70.6% (active)
same,activity,[11],58.8%
same,activity,[12],56.2%
Cn1c(NC(=O)c2ccccc2)nc2ccccc21,inhibition,[1],55.5% (active)
same,inhibition,[2],61.6% (active)
same,inhibition,[3],89.8% (active)
same,inhibition,Caspase-3 (Homo sapiens),83.7% (active)
same,inhibition,[4],65.2% (active)
same,activity,[11],50.4%
same,activity,[12],61.1%
O=C1[C@H]2[C@@H](c3ccc(F)cc3)N3C(=O)N(c4ccc(C(F)(F)F)cc4)C(=O)[C@@]3(Cc3ccccc3)[C@H]2C(=O)N1C1CCCCC1,inhibition,[13],101% (active)
COc1ccc(C(=O)NC2CCCc3c2cnn3-c2cccc(C)c2C)c(OC)n1 (configuration not stated),inhibition,[13],102% (active)
CCOc1cc(N2CCOCC2)c(OCC)cc1NC(=O)COc1cccc2cccnc12,inhibition,[13],92.7% (active)
